# Rows were chosen to be rich in hits. Some 17% of all compounds tested hit in one or more screens of this group.
# HT1080-NT tox – kills 2HG-producing HT-1080-NT fibrosarcoma cells; HT-1080-NT fibrosarcoma viability, CellTiter-Glo ATP luminescence, 48 h; Potency, µM (series often up to 46.1 µM), without a hit: at the highest dose activity, negative = less viability, actives largely listed as cytotoxic; 360,000 tested, 1.6% active;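 also: NT is the 2HG producing partner of a matched IDH1 knockdown line; 0% = DMSO-treated cells and -100% = media-only wells without cells; nearly all actives have a fitted effect of over 55% in size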
#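 A 48-hour cytotoxicity screen used HT-1080-NT cells plated 2 hours before compound delivery. ATP-based CellTiter-Glo luminescence measured viability, normalized to DMSO and no-cell controls.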
# DT40 TDP1 no CPT – qHTS for Inhibitors of human tyrosyl-DNA phosphodiesterase 1 (TDP1): qHTS in cells in absence of CPT | DT40 Tdp1-/- hTDP1 cells, no CPT, ATP luminescence, 48 h | Potency, µM (series often up to 46.2 µM), for the others: top-dose activity change, negative = growth inhibition, actives largely listed as inhibitors | 420,000 tested, 15% active; also: % is scaled to controls: 0 for no effect and ±100 for the full control effect; nearly all actives have a fitted effect of over 55% in size
#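 Growth kinetics read by CellTiter-Glo luminescence after ≥48 hr at 37 °C. Cells: DT40 Tdp1-/- stably carrying human TDP1, 400 per well, compound exposure in the absence of CPT (DMSO vehicle).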
# HT1080 IDH1KD tx – toxicity to HT-1080 IDH1 knockdown cells (counter line); 360,000 tested, 2% active; AID 686971; Potency, µM (top dose mostly 46.1 µM), for the others: at the highest dose activity, negative = toxicity, most hits filed as cytotoxic; HT-1080 IDH1 knockdown viability, ATP luminescence, 48 h;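 also: 0% = DMSO wells and -100% = cell-free medium wells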
#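 IDH1KD HT-1080 cells, 750/well, RPMI + 5% FBS; compound pinned after 2 h settling; 48 h, 37 °C; CellTiter-Glo luminescence; % activity normalised to DMSO and no-cell wells; curves fitted, classed by r2 and efficacy.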
# TGFb SMAD3 inh – TGF-b pathway inhibition. AID 588855. HepG2 CAGA-GFP TGF-b/SMAD3 reporter, GFP fluorescence, 18 h; TGF-beta stimulated, 500 pg/mL final. Potency, µM (doses to about 46.1 µM), for inactives: at the top dose activity, negative = inhibition, hits mostly inhibitors. 410,000 tested, 1.2% active; also: % is scaled to controls: 0 for no effect and ±100 for the full control effect; nearly all actives have a fitted effect of over 65% in size
#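 First, reporter cells (HEPG2 CAGA-GFP) rested 2 h at 37 degrees C. Next, compounds were pinned in and TGF-beta added to 500 pg/mL final. After 18 h, GFP was imaged per cell and summed per well.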
# HepG2 viability – counter-screen for TGF-b inhibitors: cytotoxicity in HepG2 cells. HepG2 CAGA-GFP viability, ATP luminescence, 18 h. Potency, µM (top dose mostly 46.1 µM), inactives show at the top dose activity change, negative = cytotoxicity, usual class: cytotoxic. 410,000 tested, 0.76% active
#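 HepG2 CAGA-GFP cells (1000/well, DMEM with 1% FBS) received compound, then TGF-beta at 500 pg/mL final, and were incubated 18 hours at 37 degrees C. Viability was read by CellTiter-Glo luminescence. Media-only wells were set as complete cell-killing and DMSO as no toxicity.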
# DT40 TDP1 CPT – growth inhibition of DT40 Tdp1-/-;hTDP1 cells with camptothecin (screen for TDP1 inhibitors) | Potency, µM (top dose mostly 46.2 µM), inactives show at the top dose activity change, negative = growth inhibition, most hits filed as inhibitors | chicken DT40 Tdp1-/-;hTDP1 cells + 20 nM CPT, ATP luminescence, 48 h | 420,000 tested, 12% active; also: % is scaled to controls: 0 for no effect and ±100 for the full control effect; nearly all actives have a fitted effect of over 55% in size
#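 Chicken DT40 Tdp1-/- cells stably complemented with human TDP1 were seeded at 400 cells/well in medium containing 20 nM camptothecin, exposed to pin-transferred compounds, and grown at 37 °C for at least 48 hr. Viability was read as ATP luminescence.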
# Active calls of the source: *; ? = inconclusive; . = not tested or not shown; [ ] = remark or other dose. Calls follow the shape of the dose curve; as a rule, active = well fitted curve in the direction sought with a large enough effect; inconclusive = small, poorly fitted or top-dose-only effect, or another doubt; inactive = no such curve, though single readings can be large; an effect the other way counts as inactive or inconclusive. Potency is read from the fitted curve at half-maximal effect.
SMILES,HT1080-NT tox,DT40 TDP1 no CPT,HT1080 IDH1KD tx,TGFb SMAD3 inh,HepG2 viability,DT40 TDP1 CPT
COc1ccc(C(=O)C2CCCN(C(=O)c3noc4c3CCCC4)C2)cc1F (stereo unspecified),7%,18µM*,6%,0%,-5%,?
CN(c1ccc(F)cc1)S(=O)(=O)N1CCCC(C(=O)NCCc2ccccc2)C1 (stereo unspecified),.,?,.,?,-30%,21µM*
COc1ccc(CCN=C(N)NS(=O)(=O)c2cccs2)cc1,4%,-1%,2%,-1%,-14%,-22%
CN(C)CCCN(C(=O)c1ccc(S(=O)(=O)N2CCCC2)cc1)c1nc2c(F)cc(F)cc2s1,-14%,-24%,-6%,-7%,-6%,4%
Cc1nc(C(F)(F)F)ccc1C(=O)N1CCCCCC1(C)C(=O)NCC(C)C (stereo unspecified),8%,-5%,?,-8%,18%,1%
O=C(NCCNc1nccc(C(F)(F)F)n1)c1cccs1,14%,-10%,6%,-9%,-6%,-6%
CCOc1ccc(-c2cc3c(=O)n(CC(=O)Nc4c(C)cccc4C)ccn3n2)cc1,.,-12%,.,-2%,8%,-1%
CC(NC(=O)CCc1ccccc1)c1cc2c(cc1Cl)OCCO2 (stereo unspecified),-6%,?,0%,-3%,-3%,15µM*
Cc1noc(C)c1-c1ccc2ncnc(N(C)Cc3ccco3)c2c1,.,12µM*,.,.,.,?
Cc1ccc(C(=O)NCCc2cc3ccc(C)c(C)c3[nH]c2=O)cc1[N+](=O)[O-],5%,?,-6%,-15%,10%,10µM*
Cc1cc(C)cc(-n2c(SCC(=O)NC3CCCCC3)nc3c([nH]c4ccccc43)c2=O)c1,.,?,.,2%,-8%,16µM*
CC(C)c1ccc(CNCCSc2nnnn2C)cc1,.,-17%,.,16%,-1%,-7%
COc1cc2c(cc1OC)C(c1ccc(N(C)C)cc1)NCC2 (stereo unspecified),-7%,?,-8%,15%,-21%,?
O=C(Nc1cccc(C(F)(F)F)c1)c1sc(Cl)nc1C(F)(F)F,-2%,10µM*,-5%,-15%,-36%,16µM*
O=C(CC1C=CCC1)Nc1ccccc1 (stereo unspecified),4%,-3%,-1%,-2%,3%,13%
O=C(O)c1sccc1Oc1ccc(NS(=O)(=O)c2ccc(Cl)cc2)cc1,6%,-6%,15%,-13%,-2%,0%
COCCNc1nc(CSc2ccccc2)nc2sc(C)c(C)c12,-9%,?,-15%,-19%,-19%,?
COc1ccc(-c2noc(C3CC(=O)N(c4ccccc4)C3)n2)c(OC)c1 (stereo unspecified),.,-22%,.,20%,4%,-20%
COc1ccc(-c2nc3c(c(SCC(=O)Nc4cccc(O)c4)n2)Cc2c(CO)cnc(C)c2O3)cc1,2%,18µM*,0%,?,-24%,?
COc1ccc2c(c1)C(=NN)c1cc(OC)ccc1-2,-15%,?,?,-1%,-12%,16µM*
